According to PubChem BioAssay AID1159580 (chemical genetic matrix, 2015):
About 2,000 (36%) of roughly 5,500 compounds were called active. Another 18% or so got no clear call; they are omitted. No stated cut-off is given here; in the data, active means normalized growth mostly below about 0.91 (no sharp cut-off); inconclusive means no clear call, values can overlap the other calls; inactive means mostly above about 0.92. This is one part of the list.

Test: chemical genetic growth profiling, strain panel (AID 1159580);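 further: tested at 20 µM; growth read once vehicle control cultures reached saturation at 30 °C; 1 = growth at the plate median or of vehicle wells; lower values mean less growth of the strain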
Details: growth OD

Measured: normalized growth

NS(=O)(=O)c1cc2c(cc1Cl)NC(C(Cl)Cl)NS2(=O)=O (stereo not drawn)
inactive: S. cerevisiae deletion strains, locus YKL009W, strain mrt4, hits give low values 1.02 | S. cerevisiae deletion strains, locus YKL068W, hits give low values 1 | S. cerevisiae deletion strains, locus YKL085W, strain MDH1 (second series), hits give low values 1.01 | S. cerevisiae deletion strains, locus YKL085W, strain MDH1, hits give low values 1.01 | S. cerevisiae deletion strains, locus YKL160W, strain elf1, hits give low values 1 | S. cerevisiae deletion strains, locus YKL190W, strain CNB1, hits give low values 1.02 | S. cerevisiae deletion strains, locus YKR001C, strain vps1, hits give low values 1.03 | S. cerevisiae deletion strains, locus YKR026C, strain gcn3, hits give low values 0.99 | S. cerevisiae deletion strains, locus YKR091W, strain srl3, hits give low values 0.97 | S. cerevisiae deletion strains, locus YLL001W, strain dnm1, hits give low values 1.01 | S. cerevisiae deletion strains, locus YLL026W, hits give low values 0.991 | S. cerevisiae deletion strains, locus YLL041C, strain sdh2, hits give low values 0.988 | S. cerevisiae deletion strains, locus YLR027C, strain aat2, hits give low values 0.985 | S. cerevisiae deletion strains, locus YLR039C, strain RIC1, hits give low values 1.06 | S. cerevisiae deletion strains, locus YLR058C, strain SHM2, hits give low values 1.02 | S. cerevisiae deletion strains, locus YLR102C, strain apc9, hits give low values 1.01 | S. cerevisiae deletion strains, locus YLR113W, strain HOG1, hits give low values 0.996 | S. cerevisiae deletion strains, locus YLR221C, strain rsa3, hits give low values 0.949 | S. cerevisiae deletion strains, locus YLR258W, strain gsy2, hits give low values 0.977 | S. cerevisiae deletion strains, locus YLR262C, strain YPT6 (second series), hits give low values 0.999 | S. cerevisiae deletion strains, locus YLR262C, strain YPT6, hits give low values 1.05 | S. cerevisiae deletion strains, locus YLR268W, strain sec22, hits give low values 1.04 | S. cerevisiae deletion strains, locus YLR320W, strain mms22, hits give low values 0.972 | S. cerevisiae deletion strains, locus YLR330W, strain CHS5, hits give low values 1 | S. cerevisiae deletion strains, locus YLR342W, strain FKS1 (second series), hits give low values 1.02 | S. cerevisiae deletion strains, locus YLR342W, strain FKS1, hits give low values 0.993 | S. cerevisiae deletion strains, locus YLR357W, strain rsc2, hits give low values 0.956 | S. cerevisiae deletion strains, locus YLR370C, strain arc18, hits give low values 0.985 | S. cerevisiae deletion strains, locus YLR371W, strain rom2, hits give low values 1.02 | S. cerevisiae deletion strains, locus YLR384C, strain iki3, hits give low values 0.973 | S. cerevisiae deletion strains, locus YLR418C, strain cdc73, hits give low values 1.05 | S. cerevisiae deletion strains, locus YML016C, strain PPZ1, hits give low values 1 | S. cerevisiae deletion strains, locus YML032C, strain rad52, hits give low values 1.02 | S. cerevisiae deletion strains, locus YML120C, strain ndi1, hits give low values 0.986 | S. cerevisiae deletion strains, locus YML124C, strain tub3, hits give low values 1.02 | S. cerevisiae deletion strains, locus YMR058W, strain fet3, hits give low values 0.982 | S. cerevisiae deletion strains, locus YMR078C, strain ctf18, hits give low values 1.02 | S. cerevisiae deletion strains, locus YMR125W, strain sto1, hits give low values 0.966 | S. cerevisiae deletion strains, locus YMR129W, hits give low values 0.97 | S. cerevisiae deletion strains, locus YMR205C, strain PFK2, hits give low values 0.994 | S. cerevisiae deletion strains, locus YMR223W, strain ubp8, hits give low values 1.01 | S. cerevisiae deletion strains, locus YMR231W, strain pep5, hits give low values 0.971 | S. cerevisiae deletion strains, locus YMR263W, strain SAP30, hits give low values 1.01 | S. cerevisiae deletion strains, locus YMR307W, strain GAS1, hits give low values 1 | S. cerevisiae deletion strains, locus YNL067W, strain RPL9B, hits give low values 1.01 | S. cerevisiae deletion strains, locus YNL071W, strain lat1, hits give low values 0.981 | S. cerevisiae deletion strains, locus YNL183C, strain NPR1, hits give low values 0.943 | S. cerevisiae deletion strains, locus YNL209W, strain ssb2, hits give low values 0.997 | S. cerevisiae deletion strains, locus YNL233W, strain BNI4, hits give low values 1.01 | S. cerevisiae deletion strains, locus YNL248C, strain rpa49, hits give low values 0.935 | S. cerevisiae deletion strains, locus YNL250W, strain rad50, hits give low values 1.02 | S. cerevisiae deletion strains, locus YNL271C, strain bni1, hits give low values 1.01 | S. cerevisiae deletion strains, locus YNL298W, strain CLA4, hits give low values 1.01 | S. cerevisiae deletion strains, locus YNL307C, strain MCK1, hits give low values 1.03 | S. cerevisiae deletion strains, locus YNL322C, strain KRE1 (second series), hits give low values 0.968 | S. cerevisiae deletion strains, locus YNR049C, strain mso1, hits give low values 0.971 | S. cerevisiae deletion strains, locus YNR052C, strain pop2, hits give low values 1.01 | S. cerevisiae deletion strains, locus YOL006C, strain TOP1, hits give low values 1.02 | S. cerevisiae deletion strains, locus YOL012C, strain htz1 0.822 | S. cerevisiae deletion strains, locus YOL147C, strain pex11, hits give low values 1.01 | S. cerevisiae deletion strains, locus YOR001W, strain rrp6, hits give low values 0.978 | S. cerevisiae deletion strains, locus YOR061W, strain CKA2, hits give low values 1 | S. cerevisiae deletion strains, locus YOR069W, strain VPS5, hits give low values 1.01 | S. cerevisiae deletion strains, locus YOR070C, strain gyp1, hits give low values 0.983 | S. cerevisiae deletion strains, locus YOR080W, strain dia2, hits give low values 0.984 | S. cerevisiae deletion strains, locus YOR083W, strain WHI5, hits give low values 0.982 | S. cerevisiae deletion strains, locus YOR106W, strain vam3, hits give low values 1.01 | S. cerevisiae deletion strains, locus YOR136W, strain idh2, hits give low values 1.01 | S. cerevisiae deletion strains, locus YOR144C, strain elg1, hits give low values 1 | S. cerevisiae deletion strains, locus YOR184W, strain ser1, hits give low values 1.02 | S. cerevisiae deletion strains, locus YOR231W, strain MKK1, hits give low values 0.98 | S. cerevisiae deletion strains, locus YOR265W, strain rbl2, hits give low values 0.981 | S. cerevisiae deletion strains, locus YOR270C, strain vph1, hits give low values 0.967 | S. cerevisiae deletion strains, locus YOR290C, strain snf2, hits give low values 0.945 | S. cerevisiae deletion strains, locus YOR316C, strain cot1, hits give low values 1.01 | S. cerevisiae deletion strains, locus YPL051W, strain arl3, hits give low values 0.991 | S. cerevisiae deletion strains, locus YPL055C, strain LGE1, hits give low values 1.02 | S. cerevisiae deletion strains, locus YPL078C, strain atp4, hits give low values 1 | S. cerevisiae deletion strains, locus YPL106C, strain sse1, hits give low values 0.96 | S. cerevisiae deletion strains, locus YPL240C, strain hsp82, hits give low values 0.983 | S. cerevisiae deletion strains, locus YPL241C, strain CIN2, hits give low values 1.01 | S. cerevisiae deletion strains, locus YPL256C, strain CLN2, hits give low values 0.969 | S. cerevisiae deletion strains, locus YPR119W, strain clb2, hits give low values 1 | S. cerevisiae deletion strains, locus YPR141C, strain kar3, hits give low values 1.02 | S. cerevisiae deletion strains, locus YPR163C, strain tif3, hits give low values 1.02 | S. cerevisiae deletion strains, locus YPR167C, strain met16, hits give low values 1.01 | S. cerevisiae deletion strains, strain wtn01, hits give low values 1.03 | S. cerevisiae strains, strain wild type, hits give low values 1
